In PubChem BioAssay (NCATS):
Inconclusive results are not listed. The source made the active and inactive calls. Calls follow the shape of the dose curve; as a rule, active = well fitted inhibition curve with a large enough effect; inconclusive = small, poorly fitted or top-dose-only effect; inactive = flat fitted curve, though single readings scatter.

Assay: qHTS for Inhibitors of Plasmodium falciparum (HB3) proliferation (AID 504318); also: nearly all actives have a fitted effect of over 60% in size;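 as to activity change, negative = inhibition: 0% = DMSO vehicle and -100% = artemisinin control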
Settings: P. falciparum HB3 in erythrocytes, SYBR Green DNA, 72 h; series mostly up to 7.21 µM; activity change, negative = inhibition: at the top concentration
From the text: Plasmodium falciparum is a virulent malarial parasite that kills 1-2 million people worldwide each year. Malaria not only inflicts tremendous suffering and morbidity on the human population, but has dramatically influenced the course of civilization with profound sociological and economic implications (Shah, S. 2010). Transmitted by mosquitoes, the sporozoite form of the parasite enters the blood stream to infect hepatocytes, where they become merozoites that infect red blood cells (erythrocytes). Within erythrocytes, merozoites begin a […] cycle of growth and division, after which the parasite is released to infect new red blood cells. Gametocytes, which form within erythrocytes as well, circulate in the bloodstream and are ingested by the mosquito, thereby completing the life cycle (see CDC website). To profile malarial lines for differential chemical responses and to identify inhibitors of malarial growth, an assay that measures P. falciparum growth and replication within erythrocytes was employed. This assay uses a DNA binding fluorescent dye (SYBR Green) to detect parasite DNA following cell lysis. Because mature erythrocytes lack DNA, only Plasmodium-derived DNA is detected. The P. falciparum line cp250, derived from a malarial isolate from Cambodia, (Mu, J., et al. 2010) was added to the panel of lines, Dd2, HB3, 7G8 and GB4 in this study. Laboratory of Assay Development and Screening Technology [ADST] and NIH Chemical Genomics Center [NCGC] Boston University, Chemistry Department, Center for Chemical Methodology and Library Development [CMLD-BU] NIH National Institute of Allergy and Infectious Diseases [NIAID]
ADST Assay Protocol Summary: The 1536-well SYBR Green viability assay was based on the method of Bennett et al (2004) and described previously in 1536-well format (Yuan J., et al. 2009). For screening 3 ul culture medium was dispensed into 1536 well black clear bottom plates (Aurora Biotechnologies) using a Multidrop Combi (Thermo Fisher Scientific Inc.), 23 nL compounds in DMSO were added by a pin transfer (Cleveland, P.H. and Koutz, P.J, 2005) using a pin tool-based delivery system (Kalypsys), and 5 ul of erythrocytes infected with P. falciparum one of five lines (cp250, Dd2, HB3, 7G8 or GB4, 0.3% parasitemia, 2.5% hematocrit final concentration) were added. The plates were incubated at 37C in a humidified incubator in 5% CO2 for 72 h, and 2 ul lysis buffer (20 mM Tris HCl, 10 mM EDTA, 0.16% saponin, 1.6% triton X, 10X SYBR Green I (supplied as 10,000X final concentration by Invitrogen) was added to each well. The plates were mixed for 25 sec with gentle shaking and incubated overnight at room temperature in the dark. The following morning, fluorescence intensity at 485(14) nm excitation and 535(25) nm emission wavelengths was measured on an EnVision (Perkin Elmer) plate reader. Plate reads were normalized relative to the control inhibitor (0.29 uM artemisinin) and vehicle (DMSO) wells present on each plate and then corrected by an algorithm using vehicle-only control plates at the beginning and end of the compound plate stack. References Shah, S. (2010). The Fever: how malaria has ruled humankind for 500,000 years. New York, Sarah Crichton Books. CDC web site, http://www.cdc.gov/malaria/about/biology/index.html Mu, J., Myers, R.A., Jiang, H., Liu, S., Ricklefs, S., Waisberg, M., Chotivanich, K., Wilairatana, P., Krudsood, S., White, N.J., et Plasmodium falciparum genome-wide scans for positive selection, recombination hot spots and resistance to antimalarial drugs Nature Genetics 2010, 42, pp 268-271 Bennett TN, Paguio, M., Gligorijevic, B., Seudieu, C., Kosar, A. D., Davidson, E., and Roepe, P. D. Novel, rapid, and inexpensive cell-based quantification of antimalarial drug efficacy Antimicrobial Agents Chemother. 2004, 48(5): pp 1807-10 Yuan J, Johnson RL, Huang RL, Wichterman J, Jiang HY, Hayton K, Fidock DA, Wellems TE, Inglese J, Austin CP, Su XZ. […]
Potency is read from the fitted curve at half-maximal effect.

Structure (SMILES) | activity change, negative = inhibition | Potency
COC(=O)CCC(=O)OC1(C)C(=O)C2=CN(CC(C)C)C(c3ccc(OC)cc3)=CC2=C(Br)C1=O (stereo not given) | 1.21% (inactive) | 
COC(=O)C1=C(C(=O)OC)[C@@H]2N(C)c3ccccc3[C@@]23C[C@@H](CO)N(C(=O)c2ccco2)C3=N1 | -0.246% (inactive) | 
CCCCC1=CC2=CC(=O)C(C)(OC(=O)CC)C(=O)C2=CN1CCCOC(C)C (stereo not given) | -6.71% (inactive) | 
CCO[C@H](c1cc(OC)cc([N+](=O)[O-])c1OC)[C@H](C)C=CCC(=O)OC | -7.02% (inactive) | 
COC(=O)N[C@H](CC(C)=O)c1ccc(Cl)cc1 | 3.7% (inactive) | 
CC[C@H](C)[C@@H](NC(=O)O[C@@H]1C(=O)c2cc(Br)ccc2O[C@H]1c1cccc(OC)c1)C(=O)OC | -2.24% (inactive) | 
COC(=O)CCCC1=CC2=C(c3ccccc3)C(=O)C(C)(OC(=O)C3CCCC3)C(=O)C2=CN1CCc1ccccn1 (stereo not given) | -10.3% (inactive) | 
CCOC(=O)NN=C1C[C@@H](O)[C@@H](O)[C@@H]2[C@H]3C(=O)N(C4CCCCC4)C(=O)[C@@H]3CC[C@@H]12 | -0.286% (inactive) | 
COC(=O)C1=C(C)N(Cc2ccccc2)C(=O)N[C@H]1c1cccs1 | -4.03% (inactive) | 
CCCCc1nc2c(c3c1C[C@H](C)OC3)CN(C(=O)N[C@@H](C)c1ccccc1)CC2 | 4.33% (inactive) | 
CC#CCN1c2ccccc2[C@]23C[C@@H](C(=O)OC)N(S(=O)(=O)c4cccs4)C2=NC(C(=O)OC)=C(C(=O)OC)[C@H]13 | -3.53% (inactive) | 
COC(=O)C1=C(C)N(Cc2ccccc2)C(=O)N[C@H]1CCc1ccccc1 | 2.08% (inactive) | 
CCCCC1=CC2=CC(=O)C(C)(OC(=O)CC)C(=O)C2=CN1C(CO)CO (stereo not given) | 1.91% (inactive) | 
CCCCC1=CC2=CC(=O)C(C)(OC(=O)CC)C(=O)C2=CN1Cc1ccco1 (stereo not given) | 2.05% (inactive) | 
COC(=O)C1=C(C(=O)OC)[C@@H]2N(Cc3ccccc3)c3ccccc3[C@@]23C[C@@H](C(=O)OC)N(C(C)=O)C3=N1 | 4.15% (inactive) | 
O=C1c2cc(Br)ccc2O[C@@H](c2ccc3c(c2)OCO3)[C@@H]1O | -2.42% (inactive) | 
C=CC1=C2C=C(C3CC3)N(CCCN(CC)CC)C=C2C(=O)C(C)(OC(=O)c2ccco2)C1=O (stereo not given) | 3.95% (inactive) | 
COC/C=C/C1=CC2=CC(=O)C(C)(OC(=O)c3cnc4ccccc4n3)C(=O)C2=CN1c1cccc(C#N)c1 (stereo not given) | -3.99% (inactive) | 
CC#CCN1c2ccccc2[C@]23C[C@@H](C(=O)OC)N=C2NC(C(=O)OC)=C(C(=O)OC)[C@H]13 | 3.98% (inactive) | 
COC(=O)CCCC1=CC2=CC(=O)C(C)(OC(=O)c3cccs3)C(=O)C2=CN1c1ccccc1 (stereo not given) |  | inactive

Structure (SMILES) | activity change, negative = inhibition | Potency
CCOC(=O)CN1C(=O)N[C@@H](c2cccc(F)c2)C(C(=O)OC)=C1C | -3.96% (inactive) | 
CCOC(=O)CN1C(=O)N[C@@H](c2cccc(F)c2)C(C(C)=O)=C1C | -1.66% (inactive) | 
COC(=O)C1=C(C(=O)OC)[C@@H]2Nc3ccccc3[C@@]23C[C@@H](C(=O)OC)N(S(=O)(=O)c2ccc(C)cc2)C3=N1 | -1.02% (inactive) | 
CCN1C(=O)N[C@@H](c2cccc(F)c2)C(C(=O)OC)=C1C | 2.57% (inactive) | 
COC/C=C/C1=CC2=CC(=O)C(C)(OC(=O)c3cnc4ccccc4n3)C(=O)C2=CN1Cc1ccc(OC)cc1 (stereo not given) | -6.41% (inactive) | 
COC(=O)CCC(=O)OC1(C)C(=O)C2=CN(Cc3ccccc3)C(c3ccc(OC)cc3)=CC2=C(Br)C1=O (stereo not given) | -4.15% (inactive) | 
COC(=O)C1=C(C(=O)OC)[C@@H]2Nc3ccccc3[C@@]23C[C@@H](C(=O)OC)N(C(C)=O)C3=N1 | 5.97% (inactive) | 
CC(C)OCCCN1C=C2C(=O)C(C)(OC(=O)CCc3ccccc3)C(=O)C=C2C=C1c1ccc(C#N)cc1 (stereo not given) | -3.89% (inactive) | 
C[C@H]1Cc2c(COc3ccccc3)nc3c(c2CO1)CN(C(=O)NCCc1c[nH]c2ccccc12)CC3 | 1.3% (inactive) | 
CC1(C)O[C@@H](C(O)(c2cc(F)c(F)c(F)c2)c2cc(F)c(F)c(F)c2)[C@H](C(O)(c2cc(F)c(F)c(F)c2)c2cc(F)c(F)c(F)c2)O1 |  | 536 nM (active)
COC(=O)CCCC1=CC2=CC(=O)C(C)(OC(=O)c3cccs3)C(=O)C2=CN1c1cccc(C#N)c1 (stereo not given) | 0.646% (inactive) | 
Cc1ccccc1Nc1oc(-c2ccccc2)nc1-c1ccc(C(F)(F)F)cc1 | 6.24% (inactive) | 
C[C@H]1Cc2c(-c3ccccc3)nc3c(c2CO1)CN(C(=O)C1CC1)CC3 | -2.97% (inactive) | 
CCN1C(=O)N[C@@H](c2ccccc2)[C@H](C(C)=O)[C@H]1C | 0.985% (inactive) | 
CCN1C(=O)NC(c2ccc(Br)cc2)C(C(=O)OC)=C1C (stereo not given) | -0.897% (inactive) | 
COC/C=C/C1=CC2=CC(=O)C(C)(OC(=O)c3cnc4ccccc4n3)C(=O)C2=CN1c1ccc(CO)cc1 (stereo not given) | 2.27% (inactive) | 
CCOC(=O)CN1C(=O)N[C@@H](CCc2ccccc2)C(C(C)=O)=C1C | -3.87% (inactive) | 
COCCN1C(=O)N[C@@H](c2cccs2)C(C(C)=O)=C1C | 3.18% (inactive) | 
COC(=O)C1=C(C(=O)OC)[C@@H]2N(C)c3ccccc3[C@@]23C[C@@H](C(=O)OC)N(S(=O)(=O)c2ccc(C#N)cc2)C3=N1 | -0.647% (inactive) | 
COCCN1C(=O)N[C@@H](c2cccc(C(F)(F)F)c2)[C@@H](C(=O)OC)[C@H]1C |  | inactive
